Screening results deposited in PubChem by National Center for Advancing Translational Sciences (NCATS).
Only some compounds are listed: those with a hit (about 7.1% of all), similar ones and a draw of the others.
MARV entry inh – qHTS for Inhibitors of binding or entry into cells for Marburg Virus | Marburg virus pseudotype entry/binding inhibition, cell-based | Potency, µM (highest dose often 49.2 µM), most hits filed as inhibitors | hit rate 6.5% among 18,000
LASV entry inh – qHTS for Inhibitors of binding or entry into cells for Lassa Virus. Potency, µM (titrated, usually from 49.2 µM), most hits filed as inhibitors. hit rate 4.1% among 18,000. Lassa virus pseudotyped entry inhibition, cell-based qHTS
Each line names hits and unclear results; the compound was inactive in the other large screens; ! = not active in a repeat. Calls follow the shape of the full dose curve; tested in HEK293 cells.

CN(C)CCOC(c1ccccc1)c1ccccc1 (tested in a mixture with another compound)	none
CCCC[C@]12Cc3c(ccc4ccccc34)[C@H](O1)C1=C(O2)C(=O)c2ccccc2C1=O	none
OCCN1CCN(CCCN2c3ccccc3Sc3ccc(Cl)cc32)CC1	MARV entry inh 2.2µM, LASV entry inh inconclusive
CCN1C(=NCCc2ccc(Br)cc2)NC(c2ccccc2)C(C(=O)OC)=C1C (configuration not stated)	MARV entry inh inconclusive
CC(=O)Nc1ccc(OCCOCCOc2ccc(NC(C)=O)cc2)cc1	LASV entry inh inconclusive
O=c1[nH]c2ccccc2n1C1CCN(CCCC(c2ccc(F)cc2)c2ccc(F)cc2)CC1	MARV entry inh 14µM, LASV entry inh 25µM!
CC(C)=CCCC(C)=CCN1C(=O)[C@@]2(CC(C)=CC[C@@H](C)O2)c2c(Br)cccc21	none
CC1=C(C(=O)Nc2ccc3n[nH]c(C)c3c2)C(c2ccc(C(F)(F)F)cc2)CC(=O)N1 (configuration not stated)	MARV entry inh inconclusive
Cc1cc(C)cc(CO[C@H]2C=C[C@@H](c3ccccc3)O[C@H]2CO)c1	none
CN(C)CCOC(c1ccccc1)c1ccccc1	MARV entry inh 28.2µM!, LASV entry inh inconclusive
Cc1nc2sccn2c(=O)c1CCN1CCC(=C(c2ccc(F)cc2)c2ccc(F)cc2)CC1	MARV entry inh inconclusive, LASV entry inh 35.5µM
CC(C)Nc1ccc(Nc2ccccc2)cc1	MARV entry inh 28.2µM, LASV entry inh inconclusive
CCCCCCCCCC(=O)O	none
Oc1ccc2c3c1O[C@H]1c4c(c5ccccc5n4Cc4ccccc4)C[C@]4(O)[C@H](C2)N(CC2CC2)CC[C@@]314	MARV entry inh 11.2µM, LASV entry inh 15.8µM
COc1ccc(OC)c(CN2CCCC(c3nc(C)ncc3-c3ccc(F)cc3)C2)c1 (configuration not stated)	MARV entry inh inconclusive
CC1=C[C@@H](COCc2ccccc2)O[C@@]2(C1)C(=O)N(Cc1ccc(Br)cc1)c1ccccc12	none
CC(=O)OC[C@H]1O[C@H](C#Cc2ccc(C)cc2C)C=C[C@H]1OC(C)=O	LASV entry inh inconclusive
O=C(OCc1cn([C@@H]2C[C@H](c3ccc(Cl)cc3)N(Cc3cccs3)C[C@@H]2O)nn1)c1ccccc1	none (no result: LASV entry inh)
CCCCCCCCCCCCCCCCOP(=O)([O-])OCC[N+](C)(C)C	none
COc1cc([C@@H]2c3cc4c(cc3C(O[C@@H]3O[C@@H]5COC(c6cccs6)O[C@H]5[C@H](O)[C@H]3O)C3COC(=O)[C@@H]32)OCO4)cc(OC)c1O (some centres not stated)	MARV entry inh inconclusive, LASV entry inh 3.98µM
COc1cccc2c1[C@@H]1CN(CCCCn3c(=O)[nH]c4c(sc5ncc(-c6ccccc6)nc54)c3=O)C[C@@H]1CO2	MARV entry inh 10µM
CC1O[C@@H](O[C@@H]2C(O)C[C@H](O[C@@H]3C(O)C[C@@H](OC4CC[C@@]5(C)C6CC[C@]7(C)C(C8=CC(=O)OC8)CC[C@@]7(O)C6CC[C@@H]5C4)OC3C)OC2C)CC(O)[C@H]1O (some centres not stated)	MARV entry inh 0.22µM, LASV entry inh 0.28µM
CCN(CC)CCOc1ccc(C(O)(Cc2ccc(Cl)cc2)c2ccc(C)cc2)cc1 (configuration not stated)	MARV entry inh 3.55µM, LASV entry inh 25.1µM
CNCCCCCCCCSc1nc(C(C)C)ccc1C(=O)c1cccs1	MARV entry inh 5.6µM, LASV entry inh inconclusive
Cc1cc(F)ccc1O[C@H]1C=C[C@@H](c2ccc3c(c2)OCO3)O[C@H]1CO	none
COc1cccc2c1C(=O)c1c(O)c3c(c(O)c1C2=O)C[C@@](O)(C(C)=O)C[C@@H]3O[C@H]1C[C@H](N)[C@H](O)[C@H](C)O1	MARV entry inh inconclusive, LASV entry inh 35.5µM!
CCCCCCCCCC[N+](C)(C)CCCCCCCCCC	MARV entry inh inconclusive, LASV entry inh 25µM
CCS(=O)(=O)c1ccc(OC)c(Nc2ncc(-c3cccc(C(C)=O)c3)o2)c1	none
Oc1ccc2c3c1O[C@H]1c4[nH]c5c(c4C[C@@]4(O)[C@@H](C2)N(CC2CC2)CC[C@]314)C[C@@]1(O)[C@H]2Cc3ccc(O)c4c3[C@@]1(CCN2CC1CC1)[C@H]5O4	none
CC(C)[C@H](NC(=O)OCc1ccccc1)C(=O)N[C@H](C=O)Cc1ccccc1	MARV entry inh inconclusive
CCN1C(N(C)CCOC)=NC(c2cccc(F)c2)C(C(=O)OC)=C1C (configuration not stated)	none (no result: LASV entry inh)
O[C@H]1C[C@H](c2ccc(Cl)cc2)N(Cc2cccs2)C[C@H]1n1cc(C2CC2)nn1	MARV entry inh inconclusive
COc1cccc(CN2c3ccc(Br)cc3C(O)CS2(=O)=O)c1 (configuration not stated)	none
Cc1cccc(CNc2cc(-c3ccccc3CN(C)C)ncn2)c1	MARV entry inh 6.3µM
CN1C2CCC1CC(OC(=O)C(O)c1ccccc1)C2 (configuration not stated)	none
Nc1nc(F)nc2c1ncn2[C@@H]1O[C@H](CO)[C@@H](O)[C@@H]1O	none
CCCCCCCCCCC[C@@H]1C[C@H]2C=CCO[P@@](=O)(O1)O2	none (no result: LASV entry inh)
CCCCCCCCCCCCCCCC(=O)OCCC1CCN(CCCN2c3ccccc3Sc3ccc(S(=O)(=O)N(C)C)cc32)CC1	none
Cc1cc(-c2ccnc(-n3ncc(C(=O)NCC4COCCO4)c3C)n2)c(C)s1 (configuration not stated)	MARV entry inh inconclusive
O=C1NCN(c2ccccc2)C12CCN(CC1COc3ccccc3O1)CC2 (configuration not stated)	none
Cc1c(N)nc([C@H](CC(N)=O)NC[C@H](N)C(N)=O)nc1C(=O)N[C@H](C(=O)N[C@H](C)[C@@H](O)[C@H](C)C(=O)N[C@H](C(=O)NCCc1nc(-c2nc(C(=O)NCCCCN=C(N)N)cs2)cs1)[C@@H](C)O)[C@@H](O[C@@H]1O[C@@H](CO)[C@@H](O)[C@H](O)[C@@H]1O[C@H]1O[C@H](CO)[C@@H](O)[C@H](OC(N)=O)[C@@H]1O)c1cnc[nH]1	MARV entry inh 3.98µM, LASV entry inh 3.16µM
CC[C@@H](O)C(C[C@@H](C)N(C)C)(c1ccccc1)c1ccccc1	MARV entry inh 12.6µM, LASV entry inh inconclusive
CN(C/C=C/c1ccccc1)Cc1cccc2ccccc12	none
O=C1c2ccccc2C(=O)c2c(O)ccc(O)c21	none
CC[N+](CC)(CC)CCC(O)(c1ccccc1)C1CCCCC1 (configuration not stated)	none
CC(CCN1CCCc2nc(C)c(C)cc21)=NO[C@H](C)c1cn([C@H](CO)Cc2ccccc2)nn1	MARV entry inh inconclusive
COc1cc(CN2CCOc3ccc(CN4CCC(O)(c5cccnc5)CC4)cc3C2)cc(OC)c1	MARV entry inh 11.2µM
O=c1cc(-c2ccccc2Cl)oc2c(NS(=O)(=O)c3cc(Cl)cc(Cl)c3O)ccc(O)c12	MARV entry inh inconclusive, LASV entry inh 10µM
OCCOCCN1CCN(C2=Nc3ccccc3Sc3ccccc32)CC1	none
CC(C)(C)n1nc(-c2ccc(Cl)cc2)c2c(N)ncnc21	none
CC1(C)[C@@H](O)CC[C@]2(C)C3C(=O)C=C4C5C[C@@](C)(C(=O)O)CC[C@]5(C)CC[C@@]4(C)[C@]3(C)CC[C@@H]12 (some centres not stated)	none
Cc1ccc(NC(=O)CC2CC2)cc1-c1ccc(C(=O)NCC2CC2)cc1	none (no result: LASV entry inh)
CCN1CCC(C(=O)Nc2n[nH]c3nnc(-c4cccc(F)c4F)cc23)CC1	none (no result: LASV entry inh)
CCCCCCC(C)(C)c1cc(OC)c2c(c1)OC(C)(C)[C@@H]1CC=C(C)C[C@@H]21	none
